Source: PubChem (National Center for Advancing Translational Sciences (NCATS))
HEK cytotox: kills HEK 293 cells; HEK 293 viability, ATP luminescence (CellTiter-Glo), 48-72 h; Potency, µM (top dose mostly 115 µM), inactives show top-dose activity change, negative = cytotoxicity, most hits filed as inhibitors; AID 1345083; 94,000 tested, 6.6% active; further: nearly all actives have a fitted effect of over 60% in size
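CellTiter-Glo luminescence (cellular ATP) was read after 48 or 72 hr of compound exposure at 37 degree Celsius. Cells were HEK 293 plated at 250 cells/well.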
hNpr1 antagonist: antagonists of human natriuretic peptide receptor Npr1 | P16066 | HEK293 hNpr1 GloSensor cGMP, ANP-stimulated luminescence | Potency, µM (top dose mostly 46.3 µM), inactives show top-dose activity change, negative = inhibition, usual class: inhibitors | 76,000 tested, 1.6% active; calls by dose curve; further: nearly all actives have a fitted effect of over 60% in size
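Compound pre-incubated 30 min at room temperature on GloSensor-loaded HEK293 cells stably carrying hNpr1 and the pGS-40F cGMP biosensor. Stimulation uses hNppA at 0.1 nM final; luminescence is taken at baseline and 20 min post-agonist.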
NIH3T3 tox: cytotoxic compounds in NIH 3T3 cells. NIH 3T3 viability, CellTiter-Glo ATP luminescence, 48-72 h. Potency, µM (titrated, usually from 96.7 µM), without a hit: top-dose activity change, negative = cytotoxicity, usual class: inhibitors. 94,000 tested, 4.3% active; further: nearly all actives have a fitted effect of over 55% in size
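First NIH 3T3 cells are plated at 400 cells/well; next compound is pinned in; then plates incubate 48 or 72 hr at 37 °C; finally CellTiter-Glo is added and luminescence read after 10 min.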
Luciferase inh: Photinus pyralis luciferase inhibition. P08659. purified P. pyralis luciferase, luminescence, biochemical. Potency, µM (highest dose often 115 µM), usual class: inhibitors. 76,000 tested, 2.5% active; further: nearly all actives have a fitted effect of over 65% in size
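Luminescence read by CCD imager after adding enzyme (10nM final) to wells holding compound, titrated in qHTS. Substrates 10uM each D-luciferin and ATP; buffer 50mM Tris acetate pH 7.5, 10mM Mg acetate, Tween-20, BSA.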
Active calls of the source: *; i = inactive; ? = inconclusive; · = no result given; [ ] = dose if it differs, or a comment. This is a sample that favours compounds with a hit; in the whole collection about 11% have one here. Unless noted, the call rests on the fitted dose curve; in most records, active means well fitted curve in the direction sought with a large enough effect; inconclusive means small, poorly fitted or top-dose-only effect, or another doubt; inactive means no such curve, though single readings can be large; an effect the other way counts as inactive or inconclusive. On the % scale 0 is the no-effect control and ±100 the full control effect; potency means the concentration at half of the fitted maximal effect.

SMILES | HEK cytotox | hNpr1 antagonist | NIH3T3 tox | Luciferase inh
Cc1c(-c2cn(C)c(=O)n3cc(COc4ccc(Cl)cc4)nc23)cnn1C | ? | -5%[70.6 µM] | ? | ?
O=C(NCc1cccc(F)c1)c1nc2c(o1)CCN(CCCc1ccccc1)CC2 | ? | -2%[70.6 µM] | 89µM* | i
COc1ccc(Nc2ccnc(N3CCC(NC(=O)c4cccc(Cl)c4)CC3)n2)cc1 | 14µM* | · | 28µM* | ·
C[C@H]1[C@@H]2[C@H]3OC(=O)[C@@H](C)[C@@H]3CC[C@@]2(C)CC[C@@H]1NC(=O)c1ccccn1 | 100µM* | -14%[70.6 µM] | -22%[174 µM] | i
COc1ccc(CN2C=C(C(=O)OCc3nc(Cc4cccc(C)c4)no3)C(C)=NS2(=O)=O)cc1 | -19% | -2% | -33% | i
COc1ccc(N2CCN(c3nc(C(=O)NCc4ccccc4C)cs3)CC2)cc1 | 28µM* | -28% | ? | i
COc1ccc(CCNC(=O)c2nc3sccn3c2-c2ccc(C)cc2)cc1 | ? | · | 22µM* | ·
CCS(=O)(=O)c1ccc2oc([C@H]3CCN(Cc4c[nH]c5ccccc45)C3)nc2c1 | ? | -10%[70.6 µM] | ? | i
COc1cccc(-c2ncc3c(n2)OCCN(Cc2ccc(F)cc2F)C3=O)c1F | ? | -10%[70.6 µM] | -17%[138 µM] | 16µM*
Cc1ccccc1CN1CCc2c(n(Cc3ccccc3)n(-c3ccccc3)c2=O)C1 | 89µM* | -21%[70.6 µM] | 89µM* | i
COc1ccc(CN2C(=O)COC[C@H]2C(=O)Nc2ccc(OC)c(C(F)(F)F)c2)cc1 | 45µM* | ? | ? | i
O=C(NC1CCN(c2cc(-c3cccs3)[nH]n2)C1)c1cccc(Cl)c1 (configuration not stated) | 40µM* | -9% | ? | i
O=C1Nc2ccc(-c3ccccc3F)cc2C(=O)N2CCN(C(=O)NC3CCCCC3)C[C@H]12 | ? | -8% | ? | i
O=C(c1cc(-c2cccc(C(F)(F)F)c2)c2nncn2n1)N1CCC(c2ccccc2)CC1 | 25µM* | · | ? | ·
CCC1Oc2ccc(NC(=O)c3c(F)cccc3F)cc2CN(Cc2ccc3c(c2)OCO3)C1=O (configuration not stated) | ? | -6% | ? | i
COc1ccc(Cl)cc1-c1ccc2c(c1)C(=O)N1CCN(C(=O)CO)C[C@@H]1C(=O)N2 | ? | 0%[70.6 µM] | -7%[174 µM] | i
O=C(NC1CC1)C1CCCN(Cc2cccc(-c3cccs3)c2)C1 (configuration not stated) | 40µM* | · | ? | ·
N#Cc1ccc(S(=O)(=O)N2C[C@@H](Oc3ccccc3)C[C@H]2C(=O)N2CCOCC2)cc1 | i | · | -1% | ·
O=C(Nc1cccc2ccccc12)O[C@@H]1CO[C@H]2[C@@H]1OC[C@@H]2NC(=S)Nc1cccc2ccccc12 | ? | -3% | ? | i
Cc1ccncc1-c1c(C)nn2c1N(Cc1cccc(O)c1)CCC2 | ? | -28%[70.6 µM] | ? | i
O=C(c1cnc2n[nH]c(-c3ccccc3)c2n1)N1CCN(c2ccccn2)CC1 | 71µM* | -13%[70.6 µM] | ? | i
O=Cc1ccccc1-c1cnc2ccccc2c1 | -25%[172 µM] | · | 79µM* | ·
CN(C)C(=O)c1cnn2ncccc12 | 4%[230 µM] | 14%[70.6 µM] | -2%[174 µM] | ?
O=[S+]([O-])(c1cccs1)N1CCC2(CC(c3cccnc3)=NO2)C1 (configuration not stated) | -7% | · | 1% | ·
COc1ccc(NC(=O)C2(C)CCCc3cnc(Nc4ccccc4)nc32)cn1 (configuration not stated) | 89µM* | -21%[70.6 µM] | 79µM* | i
SMILES | HEK cytotox | hNpr1 antagonist | NIH3T3 tox | Luciferase inh
COCCN1C(=O)CCC2(C(=O)NCCCc3ccccc3)CCCC=C12 (configuration not stated) | -1% | 1% | 1% | i
O=C(O)c1cnc(-c2cc(NCc3ccccn3)nc3[nH]ccc23)c(Cl)c1 | -31% | -1% | -27% | 40µM*
COc1ccc(-n2nc(C3CCCN(Cc4cccc5ccccc45)C3)[nH]c2=O)cc1 (configuration not stated) | ? | 0% | ? | i
O=C(NCc1ccc(F)cc1)C1CCCN(c2nccc(Nc3ccccc3F)n2)C1 (configuration not stated) | ? | · | 28µM* | ·
COc1ccc(CN2CCCC3(C2)C(=NC2CCCCC2)NC(=O)N3c2cc(F)cc(F)c2)cc1 (configuration not stated) | 45µM* | · | ? | ·
CN1CC(=O)N(C2CCC2)Cc2c(NCc3ccccc3)ncnc21 | ? | 3% | ? | i
CCc1nc(NC(c2ccccc2)c2ccco2)c2cnn(C)c2n1 (configuration not stated) | 40µM* | -4% | ? | i
Cc1cccc(CNC(=O)C2CC(c3ccc(F)c(C)c3)CN(C(=O)c3ccccc3)C2)c1 (configuration not stated) | 40µM* | -4% | 25µM* | i
CSc1ccc(-c2cccc(CN3CCC(NC(=O)c4ccccc4)CC3)c2)cc1 | -10% | · | -2% | ·
O=C(NCC(=O)N1CCC(c2ccccc2)CC1)c1ccc(-c2cnc3ccccc3c2)cc1 | -2% | · | -12% | ·
COc1cccc(Nc2ncc3c(n2)C(C)(C(=O)NCc2cccnc2)CC3)c1 (configuration not stated) | 79µM* | -2%[70.6 µM] | ? | i
C[S+](=O)([O-])N1CCC2(CC1)CC(c1cccc(C(F)(F)F)c1)=NO2 | ? | · | -31% | ·
Clc1ccccc1C1(c2ccnc(C3CCCC3)n2)CCNCC1 | ? | -16% | 32µM* | i
O=C1CCN(S(=O)(=O)c2ccccc2)CCCN(C(=O)c2cccc3[nH]ccc23)CCN1 | 2% | 7% | -11% | i
O=C(NCCc1cccs1)c1cc2n(n1)CC(c1ccc(Cl)cc1)OC2 (configuration not stated) | ? | ? | ? | i
O=C(CC1CCCC1)N1CCC2(CC1)CC(N(Cc1ccc(F)cc1)C1CC1)CCO2 (configuration not stated) | 45µM* | -22% | ? | i
CC(=O)N1CCC(N2C[C@H](O)C[C@H]2c2nc(-c3ccc(C(F)(F)F)cc3)no2)CC1 | 71µM* | -10%[70.6 µM] | ? | ?
CNC(=O)N1CCC(OC2CCN(Cc3ccccc3)CC2)CC1 | 6% | 0% | -13% | i
COc1ccc(-c2cc(N3CCN(C(=O)c4ccc(Cl)cc4OC)CC3)n[nH]2)cc1 | ? | ? | ? | i
O=C(CCC1CCCN(Cc2cccn2-c2nccs2)C1)Nc1ccccc1F (configuration not stated) | -28% | -7% | -24% | i
